Screening data as filed in PubChem.
Only some compounds are listed: those with a hit (about 1.3% of all), similar ones and a draw of the others.
TRPV1 potentiator: HTS Assay for Compounds that Act as Potentiators of the Vanilloid Receptor 1. AID 540277, 2011. Transient receptor potential cation channel subfamily V member 1 (Homo sapiens), Q8NER1. TRPV1-expressing cells, Fluo-8 calcium influx, capsaicin EC20 potentiation. hit rate 0.02% among 320,000. potentiation, % at 8.33 µM; in the data active means potentiation above about 80%; inconclusive means between about 30% and that limit; further: 0% is about no effect
Target sequence (Q8NER1 whole entry, looked up): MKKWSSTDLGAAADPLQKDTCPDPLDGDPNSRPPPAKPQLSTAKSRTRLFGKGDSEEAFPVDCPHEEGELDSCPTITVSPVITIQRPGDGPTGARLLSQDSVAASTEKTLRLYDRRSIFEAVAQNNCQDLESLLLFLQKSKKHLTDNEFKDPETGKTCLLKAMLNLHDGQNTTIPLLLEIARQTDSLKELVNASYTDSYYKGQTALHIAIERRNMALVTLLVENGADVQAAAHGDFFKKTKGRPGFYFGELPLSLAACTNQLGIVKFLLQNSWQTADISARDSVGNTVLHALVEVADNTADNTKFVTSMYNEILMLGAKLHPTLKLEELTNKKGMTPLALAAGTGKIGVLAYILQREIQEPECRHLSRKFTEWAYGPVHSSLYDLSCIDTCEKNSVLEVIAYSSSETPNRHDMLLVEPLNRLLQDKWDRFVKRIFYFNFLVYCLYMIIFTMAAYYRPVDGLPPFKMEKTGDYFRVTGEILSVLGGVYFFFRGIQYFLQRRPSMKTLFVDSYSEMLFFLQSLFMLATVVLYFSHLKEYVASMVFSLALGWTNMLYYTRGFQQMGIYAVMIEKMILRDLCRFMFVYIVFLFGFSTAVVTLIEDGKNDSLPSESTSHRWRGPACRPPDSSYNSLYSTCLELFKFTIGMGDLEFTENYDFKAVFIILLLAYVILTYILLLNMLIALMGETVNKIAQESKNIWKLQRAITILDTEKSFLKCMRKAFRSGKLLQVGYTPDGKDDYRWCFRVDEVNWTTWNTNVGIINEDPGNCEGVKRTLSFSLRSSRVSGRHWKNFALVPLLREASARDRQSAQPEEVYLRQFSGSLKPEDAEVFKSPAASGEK
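TRPV1-expressing cells were cultured overnight at 35.5C and loaded with Fluo-8 calcium dye for 40 to 90 min at room temperature. After a 10 s baseline, compound was added and calcium influx was read kinetically for 3 min (ex 480/em 520 nm).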
TRPV1 ag: HTS Assay for Compounds that Act as Agonists of the Vanilloid Receptor 1. TRPV1-expressing cells, Fluo-8 calcium influx, agonist mode. hit rate 0.19% among 320,000. Transient receptor potential cation channel subfamily V member 1 (Homo sapiens), Q8NER1. activation, % at 8.33 µM. AID 540275, 2011; in the data active means activation above about 80%; inconclusive means between about 30% and that limit; further: 0% is about no effect
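Fluo-8 calcium influx in TRPV1-expressing cells, kinetic read (ex 480/em 520 nm). Compound added and read 3 min for agonist activity, followed by capsaicin at EC20 final and 2 min further read for enhancement.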
KCNH2 3.1 block: qHTS for Inhibitors of KCHN2 3.1: Mutant qHTS. hit rate 0.95% among 340,000. U2OS KCNH2 3.1, thallium flux FluxOr; stronger effect = lower value. activity change, % (tested at about 1.8 µM). Potassium voltage-gated channel subfamily H member 2, brain isoform KCNH2 3.1 (human);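 active means maximum activity change below -70%; inconclusive means maximum activity change from -70% to -50%; inactive means maximum activity change above -50%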;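 further: thallium influx rate constant from kinetic fluorescence after stimulation buffer; on the % scale 0 is the no-effect control and ±100 the full control effect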
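Virally transduced U2OS (3.1 isoform, 4 h infection in dark at RT) → overnight 37 C → FluxOr + Red40 in HBSS/HEPES, 45 min → stimulation buffer, 2 min kinetic read → rate constant vs DMSO controls.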
KCNH2 WT inh: qHTS for Inhibitors of KCHN2 3.1: Wildtype qHTS; Voltage-gated inwardly rectifying potassium channel KCNH2 (Homo sapiens), Q12809; U2OS, BacMam KCNH2, thallium flux FluxOr; stronger effect = lower value; activity change, % at 1.84 µM; hit rate 0.37% among 340,000;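 active means maximum activity change below -70%; inconclusive means maximum activity change between -70% and -50%; inactive means maximum activity change above -50%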; further: on the % scale 0 is the no-effect control and ±100 the full control effect
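U2OS cells were transduced with wild-type KCNH2 virus (2.03 x 10^8 / mL) for 4 h at room temperature, then cultured overnight at 37 C. Thallium flux was read with FluxOr dye. Rate constants were normalized to DMSO controls.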
Active calls of the source: *; i = inactive; ? = inconclusive; nt = no result given.

SMILES | TRPV1 potentiator | TRPV1 ag | KCNH2 3.1 block | KCNH2 WT inh
CCN(CC)S(=O)(=O)c1cccc(C(=O)Nc2ccc(C#N)cc2)c1 | -20 | 8 | -76* | 0
COc1ccccc1CCNC(=O)C(=O)NCC1OCCCN1S(=O)(=O)c1ccc(F)cc1C (stereo unspecified) | 3 | 2 | -10 | 12
COc1ccc(CN(C)C(=O)Cc2ccc(S(=O)(=O)N3CCOCC3)s2)cc1OC | 12 | 0 | 3 | -8
CCOC(=O)c1c(-c2ccc(C)cc2)csc1NC(=S)NC(=O)c1ccccc1 | 24 | 0 | 1 | 4
Cc1cc(C)n(-c2nc(SCCN(C)C)c3c4c(sc3n2)COC(C)(C)C4)n1 | 16 | -3 | -137* | ?
C=CCOc1ccc(/C=C2\SC(N3CCCCC3)=NC2=O)cc1 | 14 | 82* | -8 | 6
Cc1cccc(C(=O)OC(C)C(=O)Nc2ccc(S(=O)(=O)N3CCCC3)cc2)c1O (stereo unspecified) | -5 | 23 | -7 | 6
CCCCC(=O)NC(NC(=S)N1CCOCC1)C(Cl)(Cl)Cl (stereo unspecified) | 3 | -3 | -10 | 6
Cc1ccc(C(CC(=O)N2CCNCC2)c2ccccc2)c(O)c1C (stereo unspecified) | 19 | -1 | -107* | -11
CCCc1cnc(NCCNCC(O)COc2ccc(Cl)c(Cl)c2)nc1 (stereo unspecified) | -13 | 19 | -98* | 22
O=S(=O)(Nc1cccc(S(=O)(=O)N2CCCC2)c1)c1cccs1 | nt | nt | -6 | 8
Cc1cc(N/N=C/c2ccc(F)cc2)nc(NCc2ccccc2)n1 | -15 | -2 | -100* | 10
Cc1ccc(C(=O)NCCc2ccccc2)cc1 | -12 | 84* | -7 | -16
COc1ccc(CNC(=O)C23CN(Cc4ccccc4)CC2C(c2ccc([N+](=O)[O-])cc2)=NO3)cc1 (stereo unspecified) | ? | 6 | -30 | 11
Cc1ccnc(NC(=O)Cc2ccc([N+](=O)[O-])cc2)c1 | 3 | -1 | -12 | -1
CCOc1ccc(NC(=O)CC2C(=O)N(CC)C(=S)N2CCNC(C)=O)cc1 (stereo unspecified) | -1 | 1 | -8 | -4
O=C1Nc2ccccc2C1=Nc1ccccc1-c1ccccc1 | nt | nt | -11 | 19
COCCN(CC1CCCN(C2Cc3ccccc3C2)C1)C(=O)CCC(C)=O (stereo unspecified) | -4 | 2 | -16 | 36
Cc1ccc(C(=O)N/C(=C\c2cccs2)C(=O)N2CCCCCC2)cc1 | -5 | ? | 1 | 1
O=C(/C=C/c1ccc(Cl)c([N+](=O)[O-])c1)Nc1ccc(NC(=O)c2ccco2)cc1 | 22 | 1 | -119* | -36
Cc1ccc(S(=O)(=O)N2CC=C(c3c(C)n(CC(=O)N4CCCC4)c4ccccc34)CC2)cc1C | 29 | -2 | nt | nt
Cc1c(C(N)=O)sc2ncn(CC(=O)N(C)C3CCCCC3)c(=O)c12 | -5 | 0 | -46 | -6
Cc1ccc(C(=O)Nc2ccc(S(=O)(=O)N3CCCC3)cc2)cc1 | -40 | 85* | 7 | -6
COc1cccc(N(CC(=O)NCC2CCCO2)C(=O)CNS(=O)(=O)c2ccccc2)c1 (stereo unspecified) | -8 | 4 | -70* | -8
CCCn1c(SCC(=O)N2c3ccccc3CC2C)n[nH]c1=O (stereo unspecified) | -7 | 21 | -4 | 0
SMILES | TRPV1 potentiator | TRPV1 ag | KCNH2 3.1 block | KCNH2 WT inh
CN1CCN(C2Cc3cc(F)ccc3Sc3ccc(Cl)cc32)CC1 (stereo unspecified) | nt | nt | -78* | -8
O=C(Nc1ccccc1)c1ccccc1OCc1ccc(F)cc1 | -12 | 2 | 7 | -6
Cc1ccc(NC(=O)c2ccc(S(=O)(=O)N3CCCC3)cc2)cc1 | nt | nt | 6 | -4
CCCCC(=O)NC(c1ccccc1Cl)c1ccc2cccnc2c1O (stereo unspecified) | -3 | 7 | -97* | -17
COc1ccccc1NC(=O)Nc1ccc(-n2ccc(C(F)(F)F)n2)cc1 | nt | nt | -201* | -124*
Cc1ccccc1CC1CCN(CCCNC(=O)Nc2ccccc2)CC1 | -1 | 2 | -80* | 30
NNC(=O)c1ccc([N+](=O)[O-])c(CS(=O)(=O)c2ccc(Cl)cc2)c1 | -27 | -4 | -99* | 1
Fc1ccc(-c2ccc3c(c2)C2CC3CCN2Cc2ccc3c(c2)OCO3)cc1 (stereo unspecified) | nt | nt | nt | -37
CCOc1ccc(NC(=O)c2ccc(N3CC4CC(C3)c3cccc(=O)n3C4)c(N)c2)cc1 (stereo unspecified) | 11 | -4 | 4 | -13
O=C(NC1=C(Nc2ccc(Cl)cc2)C(=O)c2ccccc2C1=O)c1ccccc1 | -19 | ? | -1 | 2
Cc1ccnc(NC(=O)c2cc([N+](=O)[O-])cc([N+](=O)[O-])c2)c1 | -2 | 1 | -89* | -3
COc1ccc(-c2c[n+]3c4n2CCCCC4=C(c2ccc(Br)cc2)C3)cc1 | -1 | 1 | -169* | 17
COc1cccc(OC)c1C(=O)Nc1ccc(S(=O)(=O)N2CCCCC2)cc1 | 5 | 2 | -2 | 1
O=C1CCCC2=C1C1O[C@](CCCCN3C(=O)c4ccccc4C3=O)(Cc3c1ccc1ccccc31)O2 | i | i | nt | nt
CCCn1c(N2CCN(C(=O)NCc3ccccc3)CC2)nc2ccccc21 | -19 | ? | -33 | 12
CCc1ccc(NC(=O)COC(=O)/C=C/c2ccco2)cc1 | nt | nt | -121* | 18
CN1CCN(S(=O)(=O)c2cccc(C(=O)NC3(C)CCS(=O)(=O)C3)c2)CC1 (stereo unspecified) | 1 | 1 | ? | 5
CC(C)Cc1nnc(NC(=O)CCC(=O)NCc2ccccc2Cl)s1 | 10 | 2 | -7 | -2
O=C(c1ccco1)N1CCN(Cc2nnc(-c3cccc(Br)c3)o2)CC1 | 19 | 15 | -21 | -8
O=C(NCCSCc1ccccc1)c1ccc(F)cc1 | -21 | 81* | -25 | -1
O=C(CN1CCN(S(=O)(=O)c2ccc(Br)s2)CC1)N1CCCCC1 | -38 | 22 | 13 | -227*
O=C(CCCN1C(=O)/C(=C\c2ccccc2)SC1=S)Nc1ccc(O)cc1C(=O)O | -13 | -2 | -116* | 2
O=C(Nc1ccc(NC(=O)c2ccc(Cl)c(S(=O)(=O)N3CCOCC3)c2)cc1)c1ccccc1 | 9 | -1 | -1 | -7
O=C(c1ccccc1Cl)N1CCC(N2CCC(C(=O)N3CCCC3)CC2)CC1 | -8 | 4 | -87* | -10
Cc1ccc(N2CC(C(=O)NCCS(=O)(=O)N3CCN(c4ccccc4)CC3)CC2=O)cc1C (stereo unspecified) | -7 | -1 | -2 | -10
COc1ccc(/C=C/C(=O)Oc2ccc(C)cc2)cc1 | -14 | 0 | -13 | -5
Cc1ccnc(NS(=O)(=O)c2ccc(NC(=O)c3ccc(Cl)cc3[N+](=O)[O-])cc2)n1 | -27 | -3 | -134* | -10
O=C(Nc1ccc2c(c1)[C@H]1C[C@@H](CC(=O)N3CCOCC3)O[C@@H](CO)[C@H]1O2)C1CCOCC1 | nt | nt | -7 | -7
